The nature of the assay: viability loss in SR immunoblastic lymphoma – cell-based, Alamar Blue fluorescence, several timepoints, dry powder, mechanism study for HRAS target identification, late-stage follow-up (AID 720626). The following applies: SR lymphoma cells viability, 48 h; series mostly up to 35 µM. For orientation: The colour change of resazurin is a common sign of viable cells or microbes.

Results filed as inconclusive are left out. Activity calls are given as the source filed them.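 Rule for the calls: active = all three exposure times show falling viability signal with fitted midpoint dose at most twice top tested dose; inconclusive = calls differ across the three exposure times; inactive = all three exposure times inactive.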

For `CCC(=O)N(c1ccc(OC)c(Cl)c1)C(C(=O)NCCc1ccccc1)c1cccs1` (configuration not stated), the outcome was inactive.

Take `Cc1onc(C(=O)N2CCN(C(c3ccncc3)c3ccncc3)CC2)c1[N+](=O)[O-]`: the outcome was inactive.

For the origin of these results see PubChem BioAssay AID720626 (Broad Institute, 2013).
